Screening data as filed in PubChem BioAssay.
This is one part of a sample in which hits are shown more often than they occur.
TTR transcr act = TTR transcription activators in neuroblastoma reporter cells, primary screen, cell-based, luminescence, SH-SY5Y, TTR promoter Gaussia luciferase; 100% = recombinant luciferase protein wells; activation, % at 16.7 µM; 92,000 tested, 1.3% active;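 active = activation above the mean of all tested compounds plus 3 SD, cut at about 9.5% in these data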;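 also: cells exposed to compounds for one day before reading; 0% = median of all test compound wells on the plate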
TTR inh HuH7 = TTR promoter reporter inhibitors in hepatoma cells, counter-screen for TTR transcription activator project, cell-based, luminescence, HuH7 hepatoma; inhibition, % at 16.7 µM; 1,100 tested, 4% active; HuH7 TTR promoter-Gaussia luciferase reporter; shares compounds with TTR transcr act; AID 1117279, 2014;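 active = average inhibition above the solvent-only control wells' mean plus 3 SD, cut at about 15% in these data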;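 also: 0% = cells with DMSO only and 100% = cells with inhibitor control FD; inhibitors lower well luminescence so higher value means more inhibition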
TTR act confirm = TTR transcription activators, retest, confirmation, cell-based, luminescence, SH-SY5Y, triplicate. shares compounds with TTR transcr act. SHSY5Y TTR promoter Gaussia luciferase; 100% = purified Lucia enzyme wells, no cells. activation, % at 16.7 µM. 1,100 tested, under 10 active;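 active = mean activation above a set limit taken from the earlier primary screen, cut at about 11% in these data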;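 also: 0% = DMSO-treated cells and 100% = recombinant Lucia luciferase without cells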
Active calls of the source: *.

SMILES | TTR transcr act | others
Cc1nc2ccccn2c1C(O)(c1ccccc1)c1ccccc1 | -1.7
C=CCN1[C@@H](C)[C@H](c2ccccc2)Oc2cccc(N3CCCC(C)C3)c2S1(=O)=O (some centres undefined) | 1.3
O=C1CCC[C@H]2Cc3nc4cc5c(cc4cc3C[C@]23CCCN13)OCO5 | 2.8
CSC1=NCCN1C(=O)C(C)Oc1ccccc1 (centres undefined) | -1.2
CCn1cnc2c1c(=O)n(CC(=O)O)c(=O)n2Cc1ccccc1 | 4.7
C[C@@H](NC(=O)[C@@H]1Cc2ccccc2CN1)C(=O)NCc1ccco1 | -0.5
CC(=O)Nc1sc2c(c1-c1nc3ccccc3s1)CCN(C(C)=O)C2 | -2.2
C[C@H]1CN([C@@H](C)CO)C(=O)CCCn2cc(nn2)CO[C@@H]1CN(C)S(=O)(=O)c1cn(C)cn1 | -0.3
COc1cc(C(=O)N2CCN(C(=O)C3COc4ccccc4O3)CC2)cc(OC)c1OC (centres undefined) | 0.3
O=c1c([N+](=O)[O-])c(Cl)c2ccccc2n1Cc1ccccc1 | -1.6
O=C(Nc1ccc(C(F)(F)F)cc1)OC1CC2CC1[C@H]1CCCCN1[C@H]2Cc1ccccc1 (some centres undefined) | -1.1
Cc1ccc(Nc2ccc([N+](=O)[O-])cn2)cc1Cl | 0.9
Cc1ccc(NC(=O)OC2CC3CC2[C@H]2CCCCN2C3)cc1 (some centres undefined) | -2.6
COc1ccccc1C(O)c1nccn1C (centres undefined) | 14.4* | TTR inh HuH7=-3.5;TTR act confirm=-0.5
O=C(OCC#CCSc1nnc(-c2ccc(Cl)cc2)o1)c1ccc(F)cc1 | 0.7
S=c1[nH]nc(-c2cc(-c3ccccc3)n[nH]2)n1/N=C/c1ccc(Cl)cc1 | 0.6
COc1cc(C(=O)N2C[C@@H]3CCC[C@H]2C3)ccc1OC1CCN(C(C)=O)CC1 | 16.1* | TTR inh HuH7=-8.4;TTR act confirm=0.2
C[C@@H](NC(=O)c1nc[nH]c1C(=O)NCC(=O)OC(C)(C)C)c1ccccc1 | 3.9
COC(=O)NCc1ccc2c(c1)OCO2 | -1.1
CC(C)C[C@H](NC(=O)OC(C)(C)C)C(=O)N[C@@H](CO)[C@H](O)[C@@H]1C[C@@H]1C(=O)N1CCCC1 | 10*
C[C@@H]1CN([C@@H](C)CO)C(=O)CCCn2cc(nn2)CO[C@H]1CN(C)C(=O)Nc1ccc(F)cc1 | 1.9
Nc1nc(-c2ccccc2)cn1/N=C/c1ccccc1 | 1.0
Cc1ccccc1OCC(=O)NNC(=O)CCc1ccccc1 | 10.2* | TTR inh HuH7=-9.7;TTR act confirm=-0.1
C=CC[C@@H](CC(=O)N[C@H](CO)Cc1ccccc1)C(=O)N[C@@H](COC(=O)[C@@H](CC=C)Cc1ccc(F)cc1)Cc1ccccc1 | 4.3
Cc1nc(SCC(=O)NC(C)(C)C)c2c(-c3cccs3)csc2n1 | 13.6* | TTR inh HuH7=-16.2;TTR act confirm=-0.1
SMILES | TTR transcr act | others
Oc1cccc(C(Nc2nccs2)c2ccc3cccnc3c2O)c1 (centres undefined) | -0.6
Cc1ccc(CS(=O)(=O)c2nsc(C)c2C#N)cc1 | 19.2* | TTR inh HuH7=-2.9;TTR act confirm=-0.2
CN1CCN(C(=S)NCCc2ccccc2)CC1 | 10.8* | TTR inh HuH7=-13.6;TTR act confirm=-0.6
C[C@H](NC(=O)[C@H]1N2C(=O)c3ccccc3C2SC1(C)C)C(=O)N1CCCCC1 (some centres undefined) | 4.5
COc1ccc(C2Nc3ccccc3C(=O)N2Cc2ccc(C)o2)cc1COc1c(C)cccc1C (centres undefined) | -0.2
O=C(OCc1cn(Cc2ccccc2)nn1)N1CCOCC1 | 2.1
COC(=O)CNC(=O)[C@H](Cc1ccccc1)NC1(C(=O)NCCc2c[nH]c3ccccc23)CCCCC1 | -1.6
Cc1cc(C)c(C(=O)N2CCCC(C(=O)c3cc(F)ccc3F)C2)o1 (centres undefined) | 2.6
CCCNC(=O)c1ccc(N2CCC3(CC2)CC(c2ccccc2)=NO3)c(NC(=O)c2cccc(OC)c2)c1 | -2.8
COC(=O)[C@]12C[C@H](CC(=O)NCCc3ccccc3OC)C(=O)N(Cc3ccccc3)C1=C[C@H](COCc1ccccc1)O[C@@H]2C | 2.1
CCn1nnc(C(=O)O)c1C(=O)O | 9.9* | TTR inh HuH7=-8.8;TTR act confirm=-0.6
Cc1cccc(C)c1OCC(=O)Nc1ccncc1 | -0.6
CCC(=O)N(c1nnc(SCC(=O)NN2C(=O)NC3(CCC(C)CC3)C2=O)s1)C1CC1 (centres undefined) | 0.0
O=C(Oc1cccc2ccccc12)c1ccccc1 | -0.1
CN1C2=N[C@H](c3cccc(C(F)(F)F)c3)CC(=O)N2/C(=C\c2ccccc2)[C@H]1c1ccccc1 | 3.8
CC1(C)CC(=O)c2c(O)cc(OCC(=O)N3CCN(c4ccccc4)CC3)cc2O1 | -0.5
CCOc1ccccc1NC(=O)c1cc(Cl)ccc1NC(=O)c1ccco1 | 12.1* | TTR inh HuH7=-10.8;TTR act confirm=0.4
COC(=O)C1CN(CCc2ccccc2)CCS(=O)(=O)N1Cc1ccc(OC)cc1 (centres undefined) | 2.0
CCOC(=O)CN1NC2(CCCCCC2)NC1=S | 0.0
C[C@H](CO)N1C[C@H](C)[C@@H](CN(C)S(=O)(=O)c2ccc3ccccc3c2)OCc2cn(nn2)CCCC1=O | 0.3
COc1ccc(C)cc1NC(=O)COC(=O)C1CCN(C(=O)c2ccc(Cl)cc2)CC1 | 14.7* | TTR inh HuH7=-10.9;TTR act confirm=1.1
O=S(=O)(NCCC1CC1(Cl)Cl)c1ccccc1 (centres undefined) | -0.1
Cc1ccc(NS(=O)(=O)c2cc3c(cc2Cl)NC(=O)CO3)cc1C | 1.2
CCCC1CCC2(CC1)CCC2OC(=O)Nc1c(OC)cccc1OC (centres undefined) | 0.0
C=CCN1C(=O)[C@H](CC(=O)NCCCCc2ccccc2)[C@@]2(C(=O)OCC)CCCC=C12 | 0.4
SMILES | TTR transcr act | others
O=C(Cc1ccccc1)N1O[C@H]2C=C[C@@H]1C2 | 1.1
CC(=O)Nc1ccc(NC(=O)Cn2ccc([N+](=O)[O-])n2)cc1 | 1.1
Cc1ccc(CN2CCCCC(NC(=O)c3cccc([N+](=O)[O-])c3)C2=O)cc1 (centres undefined) | 0.1
Cc1ccc([C@H]2C[C@H](n3cc(-c4ccc(F)cc4)nn3)[C@@H](O)CN2C(=O)C2CCCCC2)cc1 | 6.0
COC(CNC(=O)[C@H](Cc1ccccc1)NC1(C(=O)NC2CCCCC2)CCCC1)OC | -0.2
O=C(CCCSc1nc2ccccc2s1)NCc1ccc2c(c1)OCO2 | -0.4
C[C@H]1[C@H](N(Cc2cccs2)Cc2cccs2)CC[C@@]23CCCN2C(=O)CCC[C@@H]13 | 1.4
C[C@H]1C(c2ccccc2F)O[C@]2(C[C@H](O)c3c(ccc4ccccc34)O2)C[C@@H]1O (some centres undefined) | -0.5
CCOc1cc2[nH]c(=S)n(CCCOC)c(=O)c2cc1OCC | 0.1
COc1ccc(NC(=S)N(Cc2cccc(Br)c2)CC2CCC(C(=O)O)CC2)cc1 (centres undefined) | 43.4* | TTR inh HuH7=-21.1;TTR act confirm=-0.7
CC1CN(C(=O)c2ccc(COc3ccccc3Br)o2)CC(C)O1 (centres undefined) | 68.7* | TTR inh HuH7=-9.4;TTR act confirm=0.1
CC(C)(C)c1cc(C(=O)Nc2ccc(F)cc2)n(Cc2ccc(F)cc2)n1 | -1.7
COc1ccc(N(C(C)C(=O)N/N=C/c2ccc(OC)c(OC)c2)S(C)(=O)=O)cc1 (centres undefined) | -1.1
CC(C)(C)C(=O)NNC(=O)c1cc(C(C)(C)C)nn1Cc1ccccc1 | -0.4
COc1ccc(NC(=O)CCCCCN2C(=O)[C@@H]3Cc4ccccc4CN3C2=O)cc1Cl | -2.2
O=C(Nc1ccccc1C(F)(F)F)OC1CC2CC1[C@H]1CCCCN1C2 (some centres undefined) | -1.5
